SMILES strings stand for the structures. Calls of active or inactive are those of the source. The rule behind the calls is not given here.

The conditions of this assay: Ebola virus entry assay, blue channel fluorescence.
In general, AC50 refers to the concentration giving half of the maximal activity seen. For `CCCCOc1ccc(C(=O)CCN2CCCCC2)cc1`, the AC50 is 25.1 µM (active).
For the compound `OCCN1CCN(CCCN2c3ccccc3C=Cc3ccccc32)CC1`, the AC50 was 14.1 µM (active).
In the case of `COc1cc2c(cc1OC)-c1cc(=Nc3c(C)cc(C)cc3C)n(C)c(=O)n1CC2`, the AC50 is 15.8 µM (active).
The same measure, in the same setting: then `CN1CCC(=C2c3ccccc3CCc3cccnc32)CC1`, with 22.4 µM (active); and `COC(=O)[C@H]1[C@H]2C[C@@H]3c4[nH]c5cc(OC)ccc5c4CCN3C[C@H]2C[C@@H](OC(=O)COc2ccc(OC)cc2)[C@@H]1OC`, with 22.4 µM (active).
Turning to `N/C(=N\N=C\c1ccc(Cl)cc1)N/N=C/c1ccc(Cl)cc1`, the AC50 is 39.8 µM (active).
The same measure, in the same setting: for `O=C(c1ccc(F)cc1)C1CCN(CCn2c(=S)[nH]c3ccccc3c2=O)CC1` the value was 35.5 µM (active); for `Cc1nc2sccn2c(=O)c1CCN1CCC(=C(c2ccc(F)cc2)c2ccc(F)cc2)CC1`, 17.8 µM (active); for `Cc1cc(C(C)(C)C)c(O)c(C)c1CC1=NCCN1`, 39.8 µM (active).
Same read-out and setting: then `CN1CCC(=C2c3ccccc3CC(=O)c3sccc32)CC1`, with 31.6 µM (active); and `CCOC(=O)N1CCC(Nc2ccc(Cl)cc2N)CC1`, with 39.8 µM (active).
Same read-out and setting: then `Clc1ccc(Cn2c(CN3CCCC3)nc3ccccc32)cc1`, with 28.2 µM (active).
On to `O=C(O)c1cn(-c2ccc(F)cc2)c2cc(N3CCNCC3)c(F)cc2c1=O`, for which the compound was classed as inactive.
`Cc1ccc2c(Br)cc(Br)c(O)c2n1`: the AC50 is 35.5 µM (active).
As to `CC1=C(C)C(=O)C(C(CCCCCC(=O)O)c2ccccc2)=C(C)C1=O` (stereo unspecified), the outcome was inactive.
With `C[C@@H](C1=C(CCN(C)C)Cc2ccccc21)c1ccccn1`, the AC50 was 12.6 µM (active).

For the origin of these results see PubChem BioAssay (NCATS).
